For eight compounds, Potency results are on record in PubChem BioAssay (NCATS).

Structures are written as SMILES. Inconclusive results are not listed. Calls of active or inactive are those of the source. The call rests on the fitted dose curve; in most records, active means well fitted curve in the direction sought with a large enough effect; inconclusive means small, poorly fitted or top-dose-only effect, or another doubt; inactive means no such curve, though single readings can be large; an effect the other way counts as inactive or inconclusive.

Assay [1] in a line: Quantitative High-Throughput drug screen in 47 multiple myeloma cell lines against the NCATS MIPE library collection: Karpas417_ECACC cell viability assay (AID 1918961). Further: potency means the concentration at half of the fitted maximal effect. The conditions noted are these: Karpas417 myeloma viability, CellTiter-Glo ATP luminescence, 48 h; viability (% of DMSO): at 45.8 µM (top of the series). An outline of the steps: (§1)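 We plated 500 myeloma cells per well, pinned in MIPE 4.0 compounds, and incubated for 48 hours at 37C. ATP was then quantified with CellTiter-Glo, with DMSO and media-only wells defining 100% and 0%.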

Assay [2] is described as follows: Quantitative High-Throughput drug screen in 47 multiple myeloma cell lines against the NCATS MIPE library collection: JIM3_ECACC cell viability assay (AID 1918963; further: nearly all actives have a fitted effect of over 35% in size; further: potency means the concentration at half of the fitted maximal effect). In outline:
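Primary qHTS used for cherry-picking: cells at 500/well, library compounds for 48 h (37C, 5% CO2), luminescent ATP assay.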

Assay [3] in a line: Quantitative High-Throughput drug screen in 47 multiple myeloma cell lines against the NCATS MIPE library collection: INA6_PLB cell viability assay (AID 1918965; further: potency means the concentration at half of the fitted maximal effect; nearly all actives have a fitted effect of over 55% in size). An outline of the steps: as §1
Assay [4] is described as follows: Quantitative High-Throughput drug screen in 47 multiple myeloma cell lines against the NCATS MIPE library collection: H1112_PLB cell viability assay (AID 1918967; further: nearly all actives have a fitted effect of over 30% in size; further: potency means the concentration at half of the fitted maximal effect). In outline:
(§2)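 Inhibition of cell viability is measured here. Each line was plated at 500 cells per well, treated with MIPE 4.0 drugs, kept 48 hours at 37C, then assayed for ATP content by CellTiter-Glo luminescence.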

Assay [5] is described as follows: Quantitative High-Throughput drug screen in 47 multiple myeloma cell lines against the NCATS MIPE library collection: Karpas25_ECACC cell viability assay (AID 1918968; further: potency means the concentration at half of the fitted maximal effect; nearly all actives have a fitted effect of over 35% in size). In outline: as §2
Assay [6] in a line: Quantitative High-Throughput drug screen in 47 multiple myeloma cell lines against the NCATS MIPE library collection: KMS27_JCRB cell viability assay (AID 1918970). Further: potency means the concentration at half of the fitted maximal effect; nearly all actives have a fitted effect of over 30% in size. The conditions noted are these: KMS27 myeloma cells, CellTiter-Glo ATP viability, 48 h; viability (% of DMSO): at 45.8 µM (top of the series). An outline of the steps:
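Each line is seeded at 500 cells per well and treated with library compounds for 48 hours under 37 °C, 5% CO2. CellTiter-Glo is then added for 5 min at room temperature before median relative luminescence is recorded.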
(In general: Cellular ATP, detected with luciferase, serves as a proxy for viable cell number.)

The nature of assay [7]: Quantitative High-Throughput drug screen in 47 multiple myeloma cell lines against the NCATS MIPE library collection: KMS12PE_JCRB cell viability assay (AID 1918972). Further: nearly all actives have a fitted effect of over 30% in size. Further: potency means the concentration at half of the fitted maximal effect. In outline:
as §1

A short description of assay [8]: Quantitative High-Throughput drug screen in 47 multiple myeloma cell lines against the NCATS MIPE library collection: KMS20_JCRB cell viability assay (AID 1918973). Further: nearly all actives have a fitted effect of over 45% in size. Further: potency means the concentration at half of the fitted maximal effect. An outline of the steps:
as §2

A short description of assay [9]: Quantitative High-Throughput drug screen in 47 multiple myeloma cell lines against the NCATS MIPE library collection: KMS21BM_JCRB cell viability assay (AID 1918974). Further: potency means the concentration at half of the fitted maximal effect. The note with it: ATP luminescence, 48 h; viability: at 45.8 µM (top of the series). An outline of the steps:
as §2

Assay [10] can be described thus: Quantitative High-Throughput drug screen in 47 multiple myeloma cell lines against the NCATS MIPE library collection: KMS26_JCRB cell viability assay (AID 1918975). Further: nearly all actives have a fitted effect of over 45% in size. Further: potency means the concentration at half of the fitted maximal effect. In outline:
(§3)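 CellTiter-Glo luminescence (ATP) after 48 h compound exposure, 37C/5% CO2; 500 cells/well; MIPE 4.0 approved/investigational drugs pinned in; DMSO = 100%, media only = 0% viability.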

Assay [11] is described as follows: Quantitative High-Throughput drug screen in 47 multiple myeloma cell lines against the NCATS MIPE library collection: NCIH929_DSMZ cell viability assay (AID 1918978). Further: nearly all actives have a fitted effect of over 35% in size. Further: potency means the concentration at half of the fitted maximal effect. An outline of the steps: (§4)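 Plated at 500 cells per well, myeloma lines received MIPE 4.0 compounds by pin tool. Following 48 h culture at 37 °C, CellTiter-Glo luminescence gave viability relative to DMSO and media-only controls.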

Assay [12] can be described thus: Quantitative High-Throughput drug screen in 47 multiple myeloma cell lines against the NCATS MIPE library collection: OCIMY1_PLB cell viability assay (AID 1918979). Further: nearly all actives have a fitted effect of over 35% in size. Further: potency means the concentration at half of the fitted maximal effect. An outline of the steps: as §4
Assay [13] is described as follows: Quantitative High-Throughput drug screen in 47 multiple myeloma cell lines against the NCATS MIPE library collection: JJN3_DSMZ cell viability assay (AID 1918966; further: nearly all actives have a fitted effect of over 50% in size; further: potency means the concentration at half of the fitted maximal effect). In outline: as §2
Assay [14] can be described thus: Quantitative High-Throughput drug screen in 47 multiple myeloma cell lines against the NCATS MIPE library collection: KMS12BM_JCRB cell viability assay (AID 1918971). Further: nearly all actives have a fitted effect of over 35% in size. Further: potency means the concentration at half of the fitted maximal effect. An outline of the steps: as §3
A short description of assay [15]: Quantitative High-Throughput drug screen in 47 multiple myeloma cell lines against the NCATS MIPE library collection: MMM1_PLB cell viability assay (AID 1918976). In outline: as §4
Assay [16] can be described thus: Quantitative High-Throughput drug screen in 47 multiple myeloma cell lines against the NCATS MIPE library collection: MOLP8_DSMZ cell viability assay (AID 1918977). Further: nearly all actives have a fitted effect of over 45% in size. Further: potency means the concentration at half of the fitted maximal effect. An outline of the steps:
as §4

Assay [17] is described as follows: Quantitative High-Throughput drug screen in 47 multiple myeloma cell lines against the NCATS MIPE library collection: JIM1_ECACC cell viability assay (AID 1918964). An outline of the steps: as §2
Assay [18] can be described thus: Quantitative High-Throughput drug screen in 47 multiple myeloma cell lines against the NCATS MIPE library collection: KMM1_JCRB cell viability assay (AID 1918960). Further: potency means the concentration at half of the fitted maximal effect; nearly all actives have a fitted effect of over 30% in size. In outline: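 Here, 48 h treatment with MIPE 4.0 agents at 37 °C preceded an ATP luminescence read. Plating density was 500 cells per well.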

In the case of `COc1cc(C[C@@H](CO)[C@H](CO)Cc2ccc(O)c(OC)c2)ccc1O`, the Potency in [1] is 5900 nM (active); in assay [2], 2640 nM (active); in assay [3], 1180 nM (active); in [4], 372 nM (active); in assay [5] it was 418 nM (active); in [6], 2960 nM (active). The Potency in assay [7] is 3720 nM (active); in [8], 526 nM (active); in assay [9] it was 2350 nM (active); in [10] it was 1320 nM (active); in assay [11], 590 nM (active). Also, the Potency result in assay [12] is “inactive”.

Take `CNC(=O)Nc1ccc(-c2nc(N3CC4CCC(C3)O4)c3cnn(C4CCC5(CC4)OCCO5)c3n2)cc1`: the Potency is 418 nM (active) in assay [2]; 41.8 nM (active) in assay [3]; 11.8 nM (active) in assay [13]; 6.6 nM (active) in assay [14]; 74.3 nM (active) in [7]; 10.5 nM (active) in assay [8]. The Potency in assay [9] was 41.8 nM (active); in [10] it was 1180 nM (active); in assay [15], 9.3 nM (active); in [16] it was 9.3 nM (active); in assay [12], 935 nM (active).

For `C[C@@H](NCc1cc2ccccc2[nH]1)c1cccc2ccccc12`, the Potency in assay [3] was 4690 nM (active). Moreover, the Potency result in [13], in [14], in assay [8], in assay [16] and in assay [11] was “inactive” throughout.

Take `C[C@](Cc1c[nH]c2ccccc12)(NC(=O)OC1C2CC3CC(C2)CC1C3)C(=O)NC[C@H](NC(=O)CCC(=O)O)c1ccccc1` (stereo partly drawn): the Potency entry in [2], in assay [17], in [14], in assay [9], in assay [10] and in assay [16] was “inactive” each time. Besides, the Potency result in assay [12] was “inactive”.

For `CS(=O)(=O)N1CCc2c(-c3cnc(N)nc3)nc(N3CCOCC3)nc21`, the Potency is 66.2 nM (active) in [18]; 1480 nM (active) in assay [3]; 105 nM (active) in [5]; 23.5 nM (active) in [6]; 935 nM (active) in [14]; 132 nM (active) in assay [10]. Further, the Potency in assay [15] is 148 nM (active); in assay [11], 20.9 nM (active).

Take `CC(C)n1cnc2c(NCCc3ccc(O)cc3)nc(-c3csc4ccccc34)nc21`: the Potency was 9350 nM (active) in [2]; 20900 nM (active) in assay [3]; 13200 nM (active) in assay [4]; 4180 nM (active) in assay [5]; 7430 nM (active) in assay [8]; 11800 nM (active) in assay [10]. Moreover, in assay [12], the Potency was 20900 nM (active).

As for `CC1(C)O[C@@H]2C[C@H]3[C@@H]4CCC5=CC(=O)C=C[C@]5(C)[C@@H]4[C@@H](O)C[C@]3(C)[C@]2(C(=O)CO)O1`, the Potency entry in assay [2], in [4], in assay [14], in assay [7], in assay [10] and in assay [12] was “inactive” each time. The Potency in assay [5] was 148 nM (active); in [8], 6620 nM (active); in [11] it was 16600 nM (active).

As to `CC(O)(C#Cc1ccc2c(c1)N(c1nc(N)ncc1Cl)CC2)c1nccs1` (stereo not drawn), the Potency was 5260 nM (active) in assay [18]; 8330 nM (active) in [3]; 1180 nM (active) in assay [4]; 20900 nM (active) in [6]; 13200 nM (active) in assay [7]; 2640 nM (active) in [8]. Also, the values for the Potency in [9] and in assay [15] were 332 nM (active) and 20900 nM (active), respectively.
